Sampled rows, rich in hits. Any-hit rate of the full collection: about 18%.
TDP1 block = TDP1 (human) enzyme inhibition; recombinant TDP1, AlphaScreen DNA substrate cleavage; AID 485290; Potency, µM (highest dose often 130 µM), for the others: top-dose activity change, negative = inhibition, most hits filed as inhibitors; 350,000 compounds, 0.28% hits; note: potency is the fitted concentration of half-maximal effect; nearly all actives have a fitted effect of over 40% in size
Target sequence (Q9NUW8 whole entry, looked up): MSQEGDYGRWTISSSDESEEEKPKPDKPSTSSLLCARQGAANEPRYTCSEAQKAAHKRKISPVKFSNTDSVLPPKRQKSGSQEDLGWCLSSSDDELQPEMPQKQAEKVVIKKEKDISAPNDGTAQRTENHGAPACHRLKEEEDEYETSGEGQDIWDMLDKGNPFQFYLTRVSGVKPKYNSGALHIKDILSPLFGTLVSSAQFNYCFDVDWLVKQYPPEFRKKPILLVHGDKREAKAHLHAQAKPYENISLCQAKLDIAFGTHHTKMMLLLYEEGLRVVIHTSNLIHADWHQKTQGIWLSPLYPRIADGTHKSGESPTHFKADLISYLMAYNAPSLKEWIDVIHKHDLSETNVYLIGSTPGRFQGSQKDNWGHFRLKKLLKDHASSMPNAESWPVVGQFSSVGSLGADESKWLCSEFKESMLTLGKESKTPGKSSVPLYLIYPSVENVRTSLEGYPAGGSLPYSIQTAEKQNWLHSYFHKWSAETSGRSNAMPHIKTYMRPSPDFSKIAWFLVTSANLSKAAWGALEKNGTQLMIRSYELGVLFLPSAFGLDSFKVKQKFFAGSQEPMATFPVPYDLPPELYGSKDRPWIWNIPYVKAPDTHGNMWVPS
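Steps: enzyme plus compound, 15 min RT; add biotin/phosphotyrosine-FITC oligonucleotide (15 nM final), react 5 min; add donor/acceptor beads (10 ug/ml final), 10 min; read AlphaScreen. Tdp1 at 1 nM final.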
IL-1B inflam inh = inhibitors of inflammasome signaling (IL-1 beta secretion); THP-1 LPS/ATP IL-1B secretion, AlphaLISA, 16 h; active compounds read low; activity change, % at 57.5 µM; 360,000 compounds, 4.7% hits; in the data active = activity change below about -50%; inconclusive = mostly about -30% to -49%
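THP-1 cells pretreated 1 hr with compounds (up to 57.5 uM final), then stimulated with LPS (250 ng/mL final) plus ATP (1.25 mM final); secreted IL-1B measured by AlphaLISA after 16 hr, decreased signal indicating inhibition.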
TDP1 cell noCPT = qHTS for Inhibitors of human tyrosyl-DNA phosphodiesterase 1 (TDP1): qHTS in cells in absence of CPT; DT40 Tdp1-/- hTDP1 cells, no CPT, ATP luminescence, 48 h; Potency, µM (top dose mostly 46.2 µM), for the others: at the top dose activity change, negative = growth inhibition, most hits filed as inhibitors; 420,000 compounds, 15% hits; note: potency is the fitted concentration of half-maximal effect; nearly all actives have a fitted effect of over 55% in size
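Chicken DT40 Tdp1-/- cells stably complemented with human TDP1 were seeded at 400 cells/well with DMSO in place of 20 nM camptothecin. After compound pinning, cells grew at least 48 hr at 37 °C; viability read by CellTiter-Glo luminescence.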
Six1-Eya2 blk = Six1/Eya2 interaction inhibition | Q15475+O00167 | AlphaScreen GST-Six1/His-Eya2 binding, biochemical; active compounds read low | activity change, % (concentration not given with the values) | 360,000 compounds, 0.56% hits | AID 651725; in the data active = activity change below about -65%; inconclusive = mostly about -30% to -63%
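Homogeneous AlphaScreen proximity assay pairing GST-Six1 with His-tagged Eya2 (added as 5X mix: 250 nM and 500 nM) in 50 mM Tris pH 8.0, 300 mM NaCl, 1 mM TCEP. Glutathione donor and nickel acceptor beads; 1 h, 37 °C, dark.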
TDP1 cell CPT = growth inhibition of DT40 Tdp1-/-;hTDP1 cells with camptothecin (screen for TDP1 inhibitors); chicken DT40 Tdp1-/-;hTDP1 cells + 20 nM CPT, ATP luminescence, 48 h; Potency, µM (series often up to 46.2 µM), for the others: top-dose activity change, negative = growth inhibition, most hits filed as inhibitors; 420,000 compounds, 12% hits; note: potency is the fitted concentration of half-maximal effect; nearly all actives have a fitted effect of over 55% in size
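Cell growth measured by CellTiter-Glo luminescence after a minimum 48 h, 37 C compound exposure with 20 nM CPT in Tdp1-knockout DT40 cells stably expressing hTDP1, seeded 400/well; qHTS titration format.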
CtBP-E1A inh = CtBP/E1A binding inhibition. AlphaScreen GST-E1A/His-CtBP binding, 1536-well; active compounds read low. activity change, % (concentration not given with the values). 340,000 compounds, 0.49% hits; in the data active = activity change below about -65%; inconclusive = mostly about -30% to -63%
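GST-E1A and His-tagged CtBP (125 nM each as 5X stock) were preincubated with pin-transferred compound for 2 h at 37 °C in the dark, then glutathione donor and nickel acceptor beads were added for 1 h before AlphaScreen reading.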
The depositor's hits bear a star; ? = inconclusive; / = not tested or not shown; ! = not active in a repeat; [ ] = another dose, or the depositor's remark. Unless noted, calls come from the whole dose curve; as a rule, active = well fitted curve in the direction sought with a large enough effect; inconclusive = small, poorly fitted or top-dose-only effect, or another doubt; inactive = no such curve, though single readings can be large; an effect the other way counts as inactive or inconclusive. % is set by controls: 0 for no effect and ±100 for the full control effect.

SMILES	TDP1 block	IL-1B inflam inh	TDP1 cell noCPT	Six1-Eya2 blk	TDP1 cell CPT	CtBP-E1A inh
Cc1ccccc1NC(=O)c1nc(S(=O)(=O)Cc2ccccc2F)ncc1Cl	/	/	5µM*	/	1.3µM*	/
Cc1ccc(C)c(NC(=O)C(NS(=O)(=O)c2ccc3c(c2)CCC(=O)N3)c2ccccc2)c1 (configuration not stated)	5%	/	-16%	/	?	/
O=C(COC(=O)c1ccc(S(=O)(=O)N2CCCC2)cc1)Nc1cccc(Cl)c1	0%[56.1 µM]	-9	8%	7	0%	3
Cc1ccc(C)c(OCC(=O)NNC(=O)c2ccc(NC(=O)C3CC3)cc2)c1	1%	-30	-16%	0	-7%	-5
COc1ccc(/C=C/C(=O)NCCCN2CCCC2)cc1	/	-9	7%	9	4%	5
CCOC(=O)c1sc(NC(=O)Cc2ccccc2OC)nc1C	2%	-9	-25%	2	-7%	/
COc1ccc(CCNC(=O)C2CC(=O)N(CCc3ccc(C)cc3)C2)cc1OC (configuration not stated)	5%	-8	-4%	3	-25%	3
COc1cc(-n2c(C)nc3cc(C(=O)NCC4CCCO4)ccc32)cc(OC)c1OC (configuration not stated)	2%	-9	27%	1	3%	-6
CC1(C(=O)N2CCCCC2)CCN1C(=O)c1ccccc1CCc1ccccc1 (configuration not stated)	/	0	15µM*	0	?	2
COCCNC(=O)/C(C#N)=C1\N=C(N)c2ccccc21	0%	-19	?	-10	?	-1
Fc1ccccc1-c1nc2ccccc2[nH]1	6%	-2	-21%	6	-6%	/
O=C(CNS(=O)(=O)c1ccccc1)OCC(=O)c1ccc(F)cc1	3%	-1	3%	-7	5%	-26
CCc1ccccc1NC(=O)CN1CCN(CC(=O)Nc2ccc(-c3ccccc3)cc2)CC1	2%[0.0935 µM]	-3	16µM*	-2	?	2
Cc1c(C(=O)N2CCN(S(=O)(=O)c3cccs3)CC2)oc2ccc(F)cc12	-1%	-10	16µM*	-4	?	/
CC(C)c1c(C(=O)N/N=C/c2ccccc2OCc2c(F)cccc2Cl)nnn1-c1nonc1N	3%	69	2.3µM*	1	5.8µM*	2
COc1ccc(C(C)NC(=O)c2ccoc2C)cc1OC (configuration not stated)	8%	0	-6%	1	-16%	12
CSc1ccc(C(=O)C2CCCN(C(=O)CCCn3cncn3)C2)cc1 (configuration not stated)	/	-2	?	11	?	-7
COc1ccc(N=Cc2c(O)ccc3ccccc23)cc1	?	-6	-6%	2	-25%	8
COc1ccc(CN=C(N)N=C(N)N)cc1Cl	2%	5	21µM*	21	?	-18
CCOC(=O)c1ccc(Nc2nc3ccc(C(=O)c4ccccc4)cc3n3c(C)nnc23)cc1	-2%	/	-18%	/	-22%	/
CCn1c(SCc2ccccc2)nc2c1c(=O)[nH]c(=O)n2C	/	48	18µM*	-14	?	/
CC(C)(C)OC(=O)N1CCC(NC(=O)c2nc[nH]c2C(=O)NCc2ccccc2)CC1	4%	-2	23µM*	-4	?	-3
COc1cc2c(cc1OC)C(=O)CCC2	/	0	16µM*	-1	15µM*	3
COc1cc(/C=N/NC(=O)COc2c(C)cc([N+](=O)[O-])cc2C)ccc1OC(=O)c1ccccc1	3%	62	21µM*	-20	13µM*	0
O=C(NNC(=S)NC(=O)c1sc2ccccc2c1Cl)c1ccc(Cl)cc1	11%	31	?	0	18µM*	8
SMILES	TDP1 block	IL-1B inflam inh	TDP1 cell noCPT	Six1-Eya2 blk	TDP1 cell CPT	CtBP-E1A inh
O=C(CSc1n[nH]c(-c2ccc(F)cc2)n1)NCCc1ccccc1	5%	/	?	/	-27%	/
COC(=O)c1cn(-c2ccccc2)nc1-c1ccccc1	-1%	-29	-24%	15	?	19
CCCCNC(=O)C(CC)n1c(SCc2cccc(F)c2)nc2ccncc21 (configuration not stated)	1%	/	?	/	10µM*	/
Cc1ccc2nc(N(Cc3cccnc3)C(=O)Cc3ccccc3)sc2c1	5%	/	-17%	/	-10%	/
Cc1cccc(NS(=O)(=O)c2cccc(C(=O)NCC(c3ccco3)N3CCCCC3)c2)c1 (configuration not stated)	/	-59*	23µM*	-5	21µM*	-26
COc1ccc(-c2nnc(Nc3nc4c(OC)cccc4s3)o2)c(OC)c1	11%	-3	4.1µM*	-11	4.6µM*	11
CCc1ccc(OCC(=O)NC(C)C)cc1	-1%	-20	6%	3	7%	11
O=C(NC(=S)Nc1ccc(N2CCCCC2)cc1)c1cccs1	11%	?	?	-67*	21µM*	?
CCc1ccc2c(c1)NC(c1ccc(C)cc1)=NC(c1cccs1)=N2	12%	/	26µM*	/	?	/
Cc1cccc(C)c1OCCn1c(C2CC(=O)N(Cc3ccc(F)cc3)C2)nc2ccccc21 (configuration not stated)	11%	/	18µM*	/	?	/
COc1ccc(/C=N/N2CCOCC2)cc1O	-5%	7	-1%	-3	12%	-7

Screens deposited in PubChem BioAssay by National Center for Advancing Translational Sciences (NCATS).
